Only some compounds are listed: those with a hit (about 2.2% of all), similar ones and a draw of the others.
aSyn 5UTR inh: MLPCN primary screen, SNCA 5' untranslated region; AID 1813; alpha-synuclein 5'UTR reporter, inhibitor activity; 300,000 tested, 0.82% active; inhibition, % (tested at 7.5 µM); in the data active means inhibition above about 60%;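 further: H4 neuroglioblastoma cells stably carrying SNCA 5'UTR luciferase fusion; 0% = DMSO wells and 100% = positive control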
BaF3 parental: counter-screen for JAK2V617F inhibitors: parental Ba/F3 viability inhibitors. CellTiter-Glo ATP luminescence. inhibition, % at 5.6 µM. 220,000 tested, 1.1% active. AID 1486;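 active means inhibition above a per-campaign cutoff, the mean inhibition of all tested compounds plus 3 SD, cut at about 27% in these data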;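 further: 0% = DMSO wells and 100% = JAK Inhibitor I control wells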
KLF5 inh: suppresses KLF5 promoter-driven expression; DLD-1 KLF5 promoter-luciferase reporter, luminescence; inhibition, % at 5 µM; 290,000 tested, 0.23% active;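 active means inhibition above a per-plate limit of that plate's mean compound inhibition plus 3 SD, cut at about 60% in these data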;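 further: 0% = DMSO wells and 100% = LY294002 at 200 µM; higher means less KLF5 promoter-driven luciferase light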
IEC-6 cytotox: IEC-6 cytotoxicity, counter-screen for KLF5 inhibitors | luminescence viability | inhibition, % at 5 µM | 290,000 tested, 0.78% active | AID 1825; in the data active means inhibition above about 22%;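 further: 0% = plate median of test compound wells and 100% = cytotoxic reference compound wells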
Ba/F3 V617F tox: loss of viability in JAK2V617F-driven Ba/F3 cells; 220,000 tested, 1.1% active; Ba/F3 EpoR-JAK2V617F viability, ATP luminescence; inhibition, % at 5.6 µM; AID 1446;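 active means inhibition above the campaign mean plus 3 SD over all tested compounds, cut at about 24% in these data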;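 further: cytokine-independent growth of Ba/F3 cells driven by EpoR plus mutant JAK2; 0% = DMSO-treated cells and 100% = JAK inhibitor I control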
APP transl inh: APP translation inhibition. SH-SY5Y APP 5'UTR-luciferase reporter, luminescence. inhibition, % at 2 µM. 190,000 tested, 0.82% active;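 active means inhibition above a set limit, derived from the sample mean plus 3 SD, cut at about 45% in these data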
Active calls of the source: *.

For CC1(C)C2CCC1(C)C(OCC[N+](C)(C)CC(=O)OC1CCCCC1)C2 (stereo not given) the results were aSyn 5UTR inh 4.3, BaF3 parental 82.6*, KLF5 inh 6.5, IEC-6 cytotox 1.8, Ba/F3 V617F tox 99.9* and APP transl inh 10.1.
`Cc1ccc2cc3c(N)c4c(C)ccc(C)c4nc3nc2c1` gave aSyn 5UTR inh -76.9, BaF3 parental 5.3, KLF5 inh -1.6, IEC-6 cytotox 5.5, Ba/F3 V617F tox 4.8 and APP transl inh 56.1*.
CC(=O)Nc1ccc(C(=O)N/C(=C/c2ccccc2)C(=O)Nc2cccc(C(=O)O)c2)cc1 was read as aSyn 5UTR inh 6.8, BaF3 parental -2.2, KLF5 inh -4.3, IEC-6 cytotox 8.7, Ba/F3 V617F tox -2.8 and APP transl inh 0.1.
NS(=O)(=O)c1cc(C(=O)OCC(=O)N2CCOCC2)ccc1Cl was read as aSyn 5UTR inh -9.0, KLF5 inh -12.6 and IEC-6 cytotox -7.0.
For COc1ccc(/C=N/NC(=O)c2nc(-c3ccccc3)n(-c3ccccc3)n2)cc1 the results were aSyn 5UTR inh 26.3, BaF3 parental 3.0, KLF5 inh -16.4, IEC-6 cytotox -4.9, Ba/F3 V617F tox -1.4 and APP transl inh 11.9.
For CCCCCCCN(C(=O)CCl)c1cccc(C)c1 the results were aSyn 5UTR inh -30.6, BaF3 parental 10.1, KLF5 inh 12.8, IEC-6 cytotox 6.4, Ba/F3 V617F tox 6.6 and APP transl inh -5.1.
For Cc1ccc(/C=C2\SC(=S)N(CCCC(=O)Nc3ccc(O)cc3)C2=O)cc1 the results were aSyn 5UTR inh 103.6*, BaF3 parental -0.1, KLF5 inh 61.5, IEC-6 cytotox -0.3 and Ba/F3 V617F tox 1.8.
For O=C(CCN1C(=O)[C@@H]2Cc3ccccc3CN2C1=O)Nc1cccc(F)c1 the results were aSyn 5UTR inh -0.9, KLF5 inh -9.8 and IEC-6 cytotox 1.8.
O=S1(=O)CCO[C@H]2Cc3ccccc3[C@H]2N1Cc1ccc(F)cc1 was read as aSyn 5UTR inh 15.3, KLF5 inh -31.1 and IEC-6 cytotox -7.4.
For CCC(=O)Nc1cccc(-c2cnc3ccccc3n2)c1 the results were aSyn 5UTR inh -122.3, BaF3 parental 5.3, KLF5 inh -163.1, IEC-6 cytotox -0.3, Ba/F3 V617F tox 2.6 and APP transl inh -52.0.
`COc1ccc(OC)c(/C=C/c2[nH]c(=O)[nH]c(=O)c2[N+](=O)[O-])c1` gave aSyn 5UTR inh -12.1, KLF5 inh -29.9 and IEC-6 cytotox 1.0.
O=C(Nc1ccc2c(c1)OCCO2)NC1(C(F)(F)F)Oc2ccccc2O1 was read as aSyn 5UTR inh 62.5*, BaF3 parental 7.0, KLF5 inh -31.5, IEC-6 cytotox -3.6, Ba/F3 V617F tox 8.8 and APP transl inh 0.6.
OCCNc1cnc2ccccc2n1 was read as aSyn 5UTR inh -16.6, BaF3 parental -2.8, KLF5 inh -14.2, IEC-6 cytotox 4.8, Ba/F3 V617F tox -2.2 and APP transl inh 49.2*.
`CCCC(=O)n1nc(-c2cccnc2)nc1NCc1ccccc1` gave aSyn 5UTR inh 6.3, BaF3 parental 5.3, KLF5 inh -25.7, IEC-6 cytotox 1.2, Ba/F3 V617F tox -1.0 and APP transl inh 6.8.
For Cc1cc(-n2c(C)cc(C(=O)CSc3nnc4sc5ccccc5n34)c2C)no1 the results were aSyn 5UTR inh -3.6, BaF3 parental 1.4, KLF5 inh 15.1, IEC-6 cytotox -3.2, Ba/F3 V617F tox -1.8 and APP transl inh -7.2.
Cc1[nH]nc2c1C(c1ccccn1)N(c1ccc(Br)cc1)C2=O (stereo not given) was read as aSyn 5UTR inh -0.3, BaF3 parental 95.5*, KLF5 inh -2.9, IEC-6 cytotox -0.9, Ba/F3 V617F tox -1.7 and APP transl inh 3.3.
Screening CCOc1ccccc1CNC(=O)c1cc2oc3ccccc3c2n1CC returned aSyn 5UTR inh 65.6*, BaF3 parental 2.4, KLF5 inh -21.6, IEC-6 cytotox -1.1 and Ba/F3 V617F tox -4.5.
Screening COc1ccccc1N1CCN(C(=O)C(CC(C)C)NC(=O)C2CCCCC2)CC1 (stereo not given) returned aSyn 5UTR inh -7.2, KLF5 inh -16.8 and IEC-6 cytotox 1.9.
`Cc1ccc(C#CC[N+](C)(C)CC#Cc2ccccc2)cc1` gave aSyn 5UTR inh 29.1, BaF3 parental 68.2*, KLF5 inh 0.0, IEC-6 cytotox 1.8, Ba/F3 V617F tox 84.5* and APP transl inh 10.5.
For CCn1c2ccccc2c2cc(NC(=O)COc3ccc(OC)cc3)ccc21 the results were aSyn 5UTR inh 14.8, BaF3 parental 3.5, KLF5 inh -37.2, IEC-6 cytotox 5.0, Ba/F3 V617F tox -1.4 and APP transl inh 2.7.
`COc1cc2c(=O)n(-c3ccc(C)cc3)c(=O)n(CC(=O)c3ccc4c(c3)OCO4)c2cc1OC` gave aSyn 5UTR inh -44.4, BaF3 parental 3.8, KLF5 inh -13.5, IEC-6 cytotox -0.5, Ba/F3 V617F tox 1.1 and APP transl inh 6.4.
Screening CCOC(=O)Cc1csc(NC(=O)c2cc3c(s2)CCCC3)n1 returned aSyn 5UTR inh -18.2, BaF3 parental 5.7, KLF5 inh -21.8, IEC-6 cytotox -3.3, Ba/F3 V617F tox -3.0 and APP transl inh -44.1.
For Brc1ccc(-c2cnc3n2CCCC3)cc1 the results were aSyn 5UTR inh -14.8, BaF3 parental -0.8, KLF5 inh 3.8, IEC-6 cytotox 3.0, Ba/F3 V617F tox -4.1 and APP transl inh -6.7.
`CN1CC[C@@]2([C@@]34CCN(C)C3Nc3ccccc34)c3ccccc3NC12` (stereo not given in full) gave aSyn 5UTR inh 10.6.
For CC1(C)CC(Nc2ccc(Nc3ccccc3)cc2)CC(C)(C)N1 the results were aSyn 5UTR inh 22.0, BaF3 parental 29.4*, KLF5 inh -3.1, IEC-6 cytotox 0.2 and Ba/F3 V617F tox 77.0*.
CC(=O)Nc1cc[n+](C(C)C(=O)c2ccc(Br)cc2)cc1 (stereo not given) was read as aSyn 5UTR inh -16.8, BaF3 parental 37.5*, KLF5 inh -3.6, IEC-6 cytotox 1.0, Ba/F3 V617F tox 39.6* and APP transl inh -7.7.
Screening Cc1ccc(S(=O)(=O)N2c3ccccc3OCC2c2ccccc2)cc1 (stereo not given) returned aSyn 5UTR inh -1.9, BaF3 parental 6.0, KLF5 inh -17.6, IEC-6 cytotox 2.2, Ba/F3 V617F tox -1.9 and APP transl inh -13.9.
Screening COc1cc(CNCc2ccc(Br)cc2)cc(OC)c1 returned aSyn 5UTR inh -2.2, KLF5 inh -41.6 and IEC-6 cytotox 0.1.
`O=C(c1ccco1)N1N=C(c2ccc(Br)cc2)CC1(O)C(F)(F)F` (stereo not given) gave aSyn 5UTR inh 8.4, BaF3 parental 73.9*, KLF5 inh -14.9, IEC-6 cytotox 7.7, Ba/F3 V617F tox 3.0 and APP transl inh 10.8.
For O=C1c2ccc3c4c(ccc(c24)C(=O)N1c1cccc(O)c1)C(=O)N(c1cccc(O)c1)C3=O the results were aSyn 5UTR inh 68.1*, BaF3 parental 17.6, KLF5 inh -0.3, IEC-6 cytotox 13.8 and Ba/F3 V617F tox 12.6.
For CCC(=O)N1CCc2cc(S(=O)(=O)CCC(=O)Nc3ccc(CC)cc3)ccc21 the results were aSyn 5UTR inh 16.8, BaF3 parental 93.3*, KLF5 inh -45.6, IEC-6 cytotox -2.0, Ba/F3 V617F tox -0.7 and APP transl inh -6.0.

Source: PubChem BioAssay
